In the library only some 2.9% were active in any assay of this set; here they are far more common.
PAFAH1B2 FP inh: inhibitors of human PAFAH1B2. 340,000 compounds, 1.2% hits. AID 492953. inhibition, % at 3.39 µM. recombinant PAFAH1B2, FP-rhodamine activity probe, fluorescence polarization;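 active = inhibition above the mean of all tested compounds plus 3 SD, cut at about 24% in these data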;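 also: 0% = enzyme with DMSO and 100% = wells lacking PAFAH1B2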
Target sequence (P68402 whole entry, looked up): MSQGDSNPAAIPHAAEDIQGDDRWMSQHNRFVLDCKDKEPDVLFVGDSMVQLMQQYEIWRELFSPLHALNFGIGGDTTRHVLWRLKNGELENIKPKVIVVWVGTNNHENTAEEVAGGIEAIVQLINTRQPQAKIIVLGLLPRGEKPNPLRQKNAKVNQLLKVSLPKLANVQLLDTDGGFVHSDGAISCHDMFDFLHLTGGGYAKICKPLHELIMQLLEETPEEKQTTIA
PAFAH1B3 FP inh: inhibitors of human PAFAH1B3 | AID 492972 | recombinant PAFAH1B3, FP-rhodamine probe, fluorescence polarization | inhibition, % at 3.39 µM | Q15102 | 340,000 compounds, 0.28% hits;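 active = inhibition above the screen-wide average of all tested compounds plus 3 SD, cut at about 25% in these data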;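 also: 0% = enzyme with DMSO only and 100% = wells lacking PAFAH1B3 protein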
Target sequence (Q15102 whole entry, looked up): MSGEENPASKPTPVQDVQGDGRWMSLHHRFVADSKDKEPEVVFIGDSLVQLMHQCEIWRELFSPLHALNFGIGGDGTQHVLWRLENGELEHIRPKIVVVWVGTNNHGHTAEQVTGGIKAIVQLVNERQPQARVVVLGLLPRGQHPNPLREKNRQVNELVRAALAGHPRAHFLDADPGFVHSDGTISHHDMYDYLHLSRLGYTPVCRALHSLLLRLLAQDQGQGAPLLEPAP
Fam108B inh: Fam108B inhibition, counter-screen for RBBP9 inhibitors; recombinant Fam108B, FP-Rh probe fluorescence polarization; inhibition, % at 9.51 µM; 300,000 compounds, 0.33% hits;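 active = inhibition above the screen mean inhibition plus 3 SD, computed separately per campaign, cut at about 18% in these data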;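 also: inhibitors lower polarization as less probe binds the enzyme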
pPAFAH inh: pPAFAH (human) enzyme inhibition; AID 463082; Q13093; recombinant pPAFAH, FP-rhodamine probe fluorescence polarization; inhibition, % at 3.39 µM; 330,000 compounds, 1.5% hits;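 active = inhibition above the mean inhibition across the screen plus 3 SD, cut at about 25% in these data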;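 also: inhibitors block binding of the rhodamine activity-based probe so polarization drops; 0% = enzyme with DMSO and 100% = wells lacking pPAFAH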
PAFAH2 inh: inhibitors of human PAFAH2; Q99487; recombinant PAFAH2, FP-rhodamine activity probe, fluorescence polarization; inhibition, % at 3.39 µM; 340,000 compounds, 0.99% hits; AID 492956;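 active = inhibition above the mean over all tested compounds plus 3 SD, cut at about 30% in these data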;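 also: inhibitors block probe labeling of enzyme so polarization drops; 0% = enzyme with DMSO and 100% = wells lacking PAFAH2 protein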
PME-1 inh: PME-1 (human) inhibition; Q9Y570; recombinant PME-1, FP-Rh probe fluorescence polarization; inhibition, % at 5.9 µM; 320,000 compounds, 0.53% hits;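 active = inhibition above the campaign mean of all compounds plus 3 SD, cut at about 26% in these data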;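 also: competitive labeling of PME-1 active site by serine hydrolase directed probe; 0% = PME-1 with DMSO and 100% = wells lacking PME-1 enzyme; inhibitors block probe labeling so polarization falls and inhibition rises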
pPAFAH FP conf: confirmation of human plasma PAF acetylhydrolase (pPAFAH) inhibitors; shares compounds with pPAFAH inh; recombinant pPAFAH, FP-Rh probe fluorescence polarization; inhibition, % at 3.39 µM; 2,300 compounds, 72% hits; AID 463230;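 active = mean inhibition of the triplicate above the hit cutoff set for the earlier primary screen, cut at about 25% in these data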;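 also: 0% = enzyme with DMSO and 100% = wells lacking pPAFAH enzyme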
* marks the source's active call; other numbers are inactive results; x = not tested or not shown.

SMILES	PAFAH1B2 FP inh	PAFAH1B3 FP inh	Fam108B inh	pPAFAH inh	PAFAH2 inh	PME-1 inh	pPAFAH FP conf
O=c1oc2ccccc2c(O)c1Cc1cc(Cl)c2cccnc2c1O	6	14	15	50*	20	6	66*
CC1OC23CCCCC2C(C#N)(C(=N)O3)C1(C#N)C#N (stereo not given)	11	14	-4	3	11	-2	x
COc1cc(/C=C2/SC(=S)N(Cc3ccccc3)C2=O)ccc1OCC(=O)O	2	-4	-12	49*	5	-13	28*
Nc1c(N)c2ccccc2oc1=O	5	1	4	0	4	-1	x
Cc1cc(C)cc(-n2ncc3c2CCCC3NC(=O)c2ccccc2N2CCOCC2)c1 (stereo not given)	1	7	-1	11	7	-1	x
CCCCCCCCCCCCN1[C@@H](CC(=O)O)c2cc(C(F)(F)F)ccc2S1(=O)=O	23	3	-3	44*	11	0	41*
O=C(COC(=O)Cc1ccc(Cl)cc1)NCc1ccco1	4	14	x	15	11	x	x
O=C(NCCc1ccccc1)c1ccccc1Cl	-5	9	-6	-5	3	-9	x
O=[N+]([O-])c1ccccc1-c1ccc(/C=N/n2cnnc2)o1	0	-2	-6	10	3	4	x
CCNc1ccc(Br)cc(C(=O)/C=C/c2ccc3c(c2)OCO3)c1=O	4	9	9	48*	36*	7	17
O=C(NCc1nc2ccccc2[nH]1)C1=C[C@H](c2ccc(C(F)(F)F)cc2)C[C@H](OCc2ccc(CO)cc2)O1	-4	-5	-12	-4	-24	-9	x
Cc1ccccc1N=Nc1ccc(O)c2ncccc12	3	9	8	41*	1	-2	36*
O=C(NCCCN1CCOCC1)c1ccc2nc(Cc3cccc(Cl)c3)oc2c1	-1	5	10	5	-3	3	x
O=C1COc2ccc(C(=O)COC(=O)/C=C/c3ccc(Br)o3)cc2N1	-7	-2	2	39*	8	-6	22
N#Cc1c(SCC(=O)Nc2nc3ccc(Br)cc3s2)sc2c(O)cc(=O)[nH]c12	12	19	-6	51*	17	-9	42*
CCCc1cc2c(-c3ccccc3)cc(=O)oc2cc1OCc1ccc(C(=O)O)o1	7	-1	-3	54*	-2	12	48*
CC1(C)Cc2cccc(OCC(=O)OCC(=O)NCc3ccccc3)c2O1	-2	-5	0	5	-2	2	x
N#Cc1c(SCC(=O)Nc2nccs2)sc2c(O)cc(=O)[nH]c12	17	22	5	37*	32*	-39	10
COc1cc(N2C(=O)NC3CC2(C)Oc2ccccc23)cc(OC)c1OC (stereo not given)	4	9	5	35*	-5	0	2
CCOC(=O)c1c(N)sc(=S)c2c1CCC2	5	18	9	49*	28	7	16
C[C@H]1CN([C@@H](C)CO)C(=O)c2cccc(NS(=O)(=O)c3ccc(F)cc3)c2O[C@H]1CN(C)Cc1ccc(Cl)c(Cl)c1	3	-4	x	37*	2	x	46*
CCC(C)NCC(=O)Nc1cc(S(=O)(=O)N(CC)c2ccccc2)ccc1Cl (stereo not given)	-1	3	-2	5	6	20	x
Cc1cc(C)c(S(=O)(=O)/N=C2\C=CC(=O)C(Cl)=C2)c(C)c1	6	12	15	65*	31*	8	57*
CN(C1CCCCC1)S(=O)(=O)c1ccc2c(c1)c(=O)c(C(=O)NCCCN1CCCC1)cn2C	-4	-1	-1	7	8	4	x
CCN(CC)CCNC(=O)c1cc2c(=O)n(C)c3ccccc3c2n1C	-1	2	2	-5	-1	1	x

Screens deposited in PubChem by The Scripps Research Institute Molecular Screening Center.
